Many of the other results were omitted from the sample, so hits are more common in it than they were.
Dicer processing – human Dicer pre-microRNA cleavage inhibition | cat-ELCCA pre-miR-21 Dicer processing, chemiluminescence; stronger effect = higher value | z-score at 25 µM | 47,000 tested, 6% active | AID 1347074; in the data active = z-score above about 3, passing the limit was not always enough;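 also: plate controls were vehicle for no effect and no enzyme for full effect; higher signal means more uncleaved substrate so more Dicer inhibition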
An asterisk follows results filed as active.

SMILES	Dicer processing
O=C(Oc1ccc2oc(=O)sc2c1)c1ccccc1Cl	7.2*
FC(F)(F)c1ccc(NCn2nnc3cc(Cl)ccc32)cc1	6.5
CCCc1c(Cc2c(F)cccc2Cl)c(=O)oc2cc(OS(C)(=O)=O)ccc12	0.67
COc1ccc(/C=C/c2nc(-c3ccncc3)no2)cc1OC	1.4
Cc1ccnc(NS(=O)(=O)c2ccc(N3C(=O)C4CCCCC4C3=O)cc2)n1 (stereo not given)	8.1*
CCCCC#Cc1cncc(C(=O)N/N=C/c2ccccc2)c1	-0.3
COc1ccc(C2=NN3C(C2)c2cc(Br)ccc2OC3c2ccncc2)cc1 (stereo not given)	8.2*
Cc1cc(C2C(=O)c3ccccc3C2=O)nc2ccccc12	0.53
Cc1cc(C)c(-n2nnnc2SCc2c(F)cccc2Cl)c(C)c1	-0.97
CC1(C)NC(=O)N(CC(O)CN(c2ccccc2)S(=O)(=O)c2ccccc2)C1=O (stereo not given)	2.2
Cc1c(C(=O)Nc2ccccc2)sc(N)c1C(N)=O	-2.7
COc1ccc(Nc2cc(C)nc(N3CCOCC3)n2)cc1	6.7*
O=C(Nc1ccc2ccccc2n1)C1CCCCC1	5.1*
Cc1c2n(c3ccccc13)C/C(=C\c1ccc(C(F)(F)F)cc1)C2=O	0.99
Cc1ccc(O)c(C2=NN3C(C2)c2ccccc2OC3c2ccsc2)c1 (stereo not given)	2.9
CN(C)c1ccc(C(O)C(=O)c2ccccc2)cc1 (stereo not given)	-0.12
CC(=O)Nc1ccc(S(=O)(=O)Nc2ncccn2)cc1	-0.86
O=C1C2C(c3ccc(F)cc3)OC3(C(=O)c4ccccc4C3=O)C2C(=O)N1Cc1ccccc1 (stereo not given)	-0.27
COC(=O)c1ccc(C2C3=C(Nc4c2c(=O)[nH]c(=O)n4C)c2ccccc2C3=O)cc1 (stereo not given)	-0.9
O=C(O)CCN1CCC(C(=O)O)CC1	0
Cc1cc(C)n2ncc(-c3ccc(Cl)cc3)c2n1	3.9*
Oc1ccccc1C1=NN2C(C1)c1ccccc1OC2c1ccccc1 (stereo not given)	2.5
O=C(CN1C2=NCCN2c2ccccc21)c1ccc(F)cc1	-0.27
O=C(Nc1ncc2c(n1)CC(c1cccc(Cl)c1)CC2=O)c1ccccc1 (stereo not given)	0.54
COC(=O)C1=C(C)N=C2SCCC(=O)N2C1c1ccc(OC)c(OC)c1 (stereo not given)	-1
SMILES	Dicer processing
O=C(Nc1ccc2c(c1)OCO2)c1cc2n(n1)C(C(F)(F)F)CC(c1ccco1)N2 (stereo not given)	-0.21
COc1ccc(-c2nc3n(n2)C(=O)CC(c2cccc4ccccc24)S3)cc1 (stereo not given)	4.2*
O=C1NCCCCC1NS(=O)(=O)c1cccs1 (stereo not given)	-0.93
Cc1nnc2sc(-c3cc(N)ccc3Cl)nn12	-2.1
Cc1cccc(/C=C2\SC(=S)N(/N=C/c3ccc(Cl)cc3Cl)C2=O)c1	-1.4
Cc1ccc(OCc2nc3ccc(N)cc3[nH]2)cc1	2.1
O=C(Nc1cccc2[nH]ccc12)C1CCCCC1	2.6
CC1CCN(C(=O)CN2C(=O)C(=O)c3ccccc32)CC1	1.5
CCOC(=O)c1sc(NC(=O)c2sc3ccccc3c2Cl)nc1C	-0.51
CSc1nnc2c(n1)OC(c1ccc(C(=O)O)cc1)Nc1ccc(Br)cc1-2 (stereo not given)	0.21
COc1ccc(-c2noc(CSc3nc(N)c(-c4ccccc4)c(=O)[nH]3)n2)cc1	3.9*
COc1ccc(Oc2cccc(Cl)c2CNC(=O)Nc2ccc(OCc3ccccc3)cc2)cc1	1.4
Cc1ccc(S(=O)(=O)NNC(=S)Nc2ccc(Br)c(C)c2)cc1	2.6
Nc1cc2cc([N+](=O)[O-])ccc2oc1=O	-0.37
CCCCn1c(-c2ccc(N)cc2)nc2ccccc21	0.23
CSc1nc2c(Cl)cccc2c2c1c(=O)[nH]n2C	3.6*
O=C1CCC(=O)N1CC(=O)N1c2ccccc2Sc2ccccc21	-0.22
CCCCCCc1c(O)nc(SCCN(C)C)[nH]c1=O	0.69
CC1(C)CC(=O)C=C(SCc2c(Cl)cccc2Cl)S1	0.78
COc1ccc(-c2nc(=S)c3c(n2CCCN(C)C)CC(C)(C)OC3)cc1	3.1*
Cc1ccc(S(=O)(=O)Nc2ccc(C)cc2C)cc1	1.6
Cn1c(=O)c2c(nc(CN3CCN(c4ccccc4)CC3)n2CC(=O)C(C)(C)C)n(C)c1=O	0.91
COc1ccc(Nc2nc(-c3ccncc3)cs2)cc1	0.71
CCOc1ccccc1C1C(C#N)=C(C)NC2=C1C(=O)CC(c1ccc(Cl)cc1)C2 (stereo not given)	-0.83
CCN(CC)CCn1c(NCc2ccccc2Cl)nc2ccccc21	2.8
SMILES	Dicer processing
C=CCn1c(SCC(=O)Nc2cc(C)nn2-c2ccccc2)nnc1-c1ccc(Cl)cc1	0.52
S=c1[nH]nc(Cn2nnc3ccccc32)o1	-1.4
Clc1ccc(OCCSc2n[nH]c3nc4ccccc4n23)cc1	2.4
Cc1ccc(C2Nn3c(C)nnc3SC2C(=O)Nc2ccc(C)c(C)c2)cc1 (stereo not given)	-3.2
COc1ccc(C2N(S(=O)(=O)c3ccccc3)CCN2S(=O)(=O)c2ccccc2)cc1	-1.7
O=c1[nH]nc(Cc2ccccc2)c2ccccc12	4*
O=C(O)/C(=N\NC(=O)c1ccccc1)c1ccccc1	0.26
Cc1ccc(C)c(Oc2coc3cc(OC(=O)c4ccco4)ccc3c2=O)c1	0.42
COc1ccc(C2CC(=O)C3=C(C2)Nc2ccccc2NC3c2ccc(F)c(F)c2)cc1 (stereo not given)	2.7
CCc1cc2c(=O)c(-c3nc4ccccc4n3C)coc2cc1O	-0.27
Cc1ccc2nc(-c3ccc(N)cc3)[nH]c2c1	4*
CC1(C)Cc2c(c(N3CCOCC3)nc3sc4c(NCCCO)ncnc4c23)CO1	7
Cc1ccc(-c2nnc3c4c5c(sc4ncn23)CCCC5)cc1	0.37
COc1ccc(C=Nc2cccc(NC(=O)c3ccccc3O)c2)cc1	1.9
COc1ccc(Nc2c(Cl)cc(OC)cc2Cl)cc1	3.4
COc1ccc(O)c(C2=NN3C(C2)c2cccc(OC)c2OC3c2cc(OC)ccc2OC)c1 (stereo not given)	2.9
CCCC(=O)c1cc2cc(Br)ccc2oc1=O	-0.31
O=C1c2oc3ccc(F)cc3c(=O)c2C(c2ccc(O)cc2)N1Cc1ccccc1 (stereo not given)	1.9
O=C1/C(=C/c2cccs2)COC/C1=C\c1cccs1	4.2*
O=c1cc(C(F)(F)F)[nH]c2c(Br)cccc12	1
COc1ccc(OCc2c(C#N)c3ccccc3n2C)cc1	0.02
Nc1c(Cl)cc(-c2noc(-c3cccs3)n2)cc1Cl	-1.8
CCCCOc1ccc(C2c3c(oc4ccccc4c3=O)C(=O)N2c2ccccn2)cc1OCC (stereo not given)	4.6*
CC(C)(C)C1CCc2nc(N)c3c(=O)oc4ccccc4c3c2C1 (stereo not given)	5*
CC(Oc1ccc(Cl)cc1Cl)C(=O)Oc1ccc(Cl)cc1Cl (stereo not given)	8.2

Screening data as filed in PubChem BioAssay.
